Data reported in PubChem BioAssay (NCI).
This is part of a sample that, as a whole, favours compounds with a hit. Of some 79,000 tested, about 15% had one in any assay. Calls of active or inactive are those of the source. Cut-off read from the data, not from the text of the source: active = growth inhibition above about 70%; inactive = the rest.

Tests used:
[1] = NCI Yeast Anticancer Drug Screen. Data for the wt2 strain (AID 169);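 note: 0% = growth of vehicle-treated yeast cultures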; details: S. cerevisiae wt2 strain growth inhibition, hits give high values
Procedure, shortened: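 Values express reduction in yeast growth under compound treatment, referenced to vehicle-treated cells.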

[2] = NCI Yeast Anticancer Drug Screen. Data for the mlh1 strain (AID 171);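 note: 0% = growth of vehicle-treated control cultures of the same strain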; details: S. cerevisiae mlh1 strain growth inhibition, hits give high values
Procedure, shortened: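 Steps: expose the defined-mutant yeast strain to compound; expose a parallel culture to vehicle; measure growth; express compound effect as inhibition relative to the vehicle culture.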

[3] = NCI Yeast Anticancer Drug Screen. Data for the sgs1 strain (AID 173);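 note: 0% = growth of vehicle-only control cultures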; details: S. cerevisiae sgs1 mutant, hits give high values
Procedure, shortened: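 Treat defined-mutant yeast with compound; measure growth; calculate inhibition relative to vehicle-treated cells.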

[4] = NCI Yeast Anticancer Drug Screen. Data for the mlh1 rad18 strain (AID 175); details: S. cerevisiae mlh1 rad18 strain growth inhibition, hits give high values
Procedure, shortened: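 Test agents were incubated with a yeast strain of defined genotype (DNA damage repair defect). Inhibition of growth was derived by comparison with vehicle-exposed cultures.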

[5] = NCI Yeast Anticancer Drug Screen. Data for the rad18 strain (AID 177); details: S. cerevisiae rad18 mutant growth inhibition, hits give high values
Procedure, shortened: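 A genetically defined yeast mutant impaired in DNA damage repair was treated with test compounds, then its growth was measured against cultures receiving vehicle alone.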

[6] = NCI Yeast Anticancer Drug Screen. Data for the rad52 strain (AID 147);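 note: 0% = growth of vehicle-treated control cultures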; details: S. cerevisiae rad52 mutant growth inhibition, hits give high values
Procedure, shortened: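 Screen used a yeast mutant impaired in DNA repair. After compound exposure, growth was measured. Values reflect inhibition compared with vehicle-treated cells.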

[7] = NCI Yeast Anticancer Drug Screen. Data for the wt1 strain (AID 149);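 note: 0% = growth of vehicle-treated wt1 cultures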; details: S. cerevisiae wt1 strain (SPY 50644) growth inhibition, hits give high values
Procedure, shortened: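 Readout: yeast growth inhibition, normalised to vehicle controls, in the wt1 strain exposed to test compounds.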

[8] = NCI Yeast Anticancer Drug Screen. Data for the rad50EPP+ strain (AID 151);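 note: 0% = growth of vehicle-treated control cultures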; details: S. cerevisiae rad50 mutant strain, hits give high values
Procedure, shortened: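 Exposing the rad50EPP+ strain to each compound, growth was compared with vehicle-only cultures to give inhibition.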

[9] = NCI Yeast Anticancer Drug Screen. Data for the mgt1 strain (AID 153); details: S. cerevisiae mgt1 mutant growth inhibition, hits give high values
Procedure, shortened: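 Genetically defined yeast (mgt1) treated with compound; inhibition of growth expressed against vehicle-treated controls.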

[10] = NCI Yeast Anticancer Drug Screen. Data for the rad50 strain (AID 155);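 note: 0% = growth of vehicle-only cultures of the same strain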; details: S. cerevisiae rad50 strain growth inhibition, hits give high values
Procedure, shortened: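 Compounds were tested on a yeast strain with an engineered DNA damage repair alteration; the reported value is growth inhibition normalised to vehicle treatment.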

[11] = NCI Yeast Anticancer Drug Screen. Data for the mec2-1 strain (AID 157); details: S. cerevisiae mec2-1 strain, hits give high values
Procedure, shortened: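 Readout is yeast growth inhibition, normalised to vehicle-treated controls, in the mec2-1 strain exposed to compound.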

[12] = NCI Yeast Anticancer Drug Screen. Data for the rad14 strain (AID 159);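 note: 0% = growth of vehicle-treated control cultures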; details: S. cerevisiae rad14 strain growth inhibition, hits give high values
Procedure, shortened: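 Compound-treated yeast with a defined DNA-repair lesion; growth inhibition normalised to vehicle-treated cultures.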

[13] = NCI Yeast Anticancer Drug Screen. Data for the sgs1 mgt1 strain (AID 161);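 note: 0% = growth of cultures given vehicle only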; details: S. cerevisiae sgs1 mgt1 strain, hits give high values
Procedure, shortened: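 Percent growth inhibition was derived by comparing compound-exposed mutant yeast with vehicle-exposed cultures. The strain carries alterations in DNA damage repair.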

[14] = NCI Yeast Anticancer Drug Screen. Data for the CLN2oe strain (AID 163);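 note: 0% = growth of vehicle-only control cultures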; details: S. cerevisiae CLN2oe strain, hits give high values
Procedure, shortened: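 Values reflect how much compound exposure reduced yeast growth, referenced to vehicle-exposed cells. Assay organism is a strain with a defined genetic change affecting cell-cycle control.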

[15] = NCI Yeast Anticancer Drug Screen. Data for the cln2 rad14 strain (AID 165);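 note: 0% = growth equal to vehicle treated cultures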; details: S. cerevisiae cln2 rad14 strain, hits give high values
Procedure, shortened: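 Relative to vehicle controls, growth inhibition of compound-treated cln2 rad14 yeast was recorded.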

[16] = NCI Yeast Anticancer Drug Screen. Data for the bub3 strain (AID 167); details: S. cerevisiae bub3 mutant strain, hits give high values
Procedure, shortened: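 Growth of a checkpoint-deficient yeast mutant is measured after compound exposure. Values represent inhibition relative to vehicle.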

[17] = at 5.0 µM (retest, dose inferred, filed as 0.5)
[18] = at 50.0 µM (retest, dose inferred, filed as 5.0)

Measured: growth inhibition

CCCCCCCCCCCC1N=C(N)NC(CCCO)=C1C(=O)OC (stereo unspecified)
inactive: [1]; at 1.2 µM 16% | [2]; at 1.2 µM 6% | [3]; at 1.2 µM 48% | [4]; [17] 53% | [5]; at 1.2 µM 67%
active: [1]; at 3.7 µM 99% | [1]; at 11.0 µM 99% | [1]; at 33.0 µM 99% | [1]; at 100.0 µM 99% | [2]; at 3.7 µM 99% | [2]; at 11.0 µM 99% | [2]; at 33.0 µM 99% | [2]; at 100.0 µM 98% | [3]; at 3.7 µM 99% | [3]; at 11.0 µM 99% | [3]; at 33.0 µM 99% | [3]; at 100.0 µM 99% | [4]; [18] 99% | [4]; at 50.0 µM 85.5% | [5]; at 3.7 µM 99% | [5]; at 11.0 µM 99% | [5]; at 33.0 µM 99% | [5]; at 100.0 µM 98%

COC1=C(OC)C(=O)C(Sc2ccc3ccccc3c2)=CC1=O
active: [6]; at 33.0 µM 93% | [6]; at 100.0 µM 92% | [7]; at 33.0 µM 94% | [7]; at 100.0 µM 92% | [8]; at 33.0 µM 95% | [8]; at 100.0 µM 97% | [9]; at 33.0 µM 94% | [9]; at 100.0 µM 92% | [10]; at 33.0 µM 92% | [10]; [18] 97% | [10]; at 50.0 µM 89.4% | [10]; at 100.0 µM 83% | [11]; at 33.0 µM 95% | [11]; [18] 98% | [11]; at 50.0 µM 93.3% | [11]; at 100.0 µM 89% | [12]; at 33.0 µM 96% | [12]; at 100.0 µM 93% | [13]; [18] 80% | [13]; at 50.0 µM 91.8% | [14]; at 33.0 µM 85% | [14]; at 100.0 µM 87% | [15]; at 50.0 µM 85.8% | [16]; at 33.0 µM 89% | [16]; [18] 79% | [16]; at 50.0 µM 91.2% | [16]; at 100.0 µM 87% | [1]; at 33.0 µM 96% | [1]; at 100.0 µM 94% | [2]; at 33.0 µM 95% | [2]; at 100.0 µM 95% | [3]; at 33.0 µM 93% | [3]; at 100.0 µM 93% | [4]; [18] 96% | [4]; at 50.0 µM 89.6% | [5]; at 33.0 µM 92% | [5]; at 100.0 µM 87%
inactive: [6]; at 1.2 µM -19% | [6]; at 3.7 µM -19% | [6]; at 11.0 µM 56% | [7]; at 1.2 µM -73% | [7]; at 3.7 µM -61% | [7]; at 11.0 µM -13% | [8]; at 1.2 µM -29% | [8]; at 3.7 µM -10% | [8]; at 11.0 µM 67% | [9]; at 1.2 µM -46% | [9]; at 3.7 µM -47% | [9]; at 11.0 µM 8% | [10]; at 1.2 µM -15% | [10]; at 3.7 µM 0% | [10]; [17] 17% | [10]; at 11.0 µM 19% | [11]; at 1.2 µM -69% | [11]; at 3.7 µM -40% | [11]; [17] 29% | [11]; at 11.0 µM 19% | [12]; at 1.2 µM -18% | [12]; at 3.7 µM -8% | [12]; at 11.0 µM 64% | [13]; [17] 5% | [14]; at 1.2 µM 5% | [14]; at 3.7 µM 19% | [14]; at 11.0 µM 45% | [15]; [17] 4% | [15]; [18] -12% | [16]; at 1.2 µM -11% | [16]; at 3.7 µM 0% | [16]; [17] 3% | [16]; at 11.0 µM -3% | [1]; at 1.2 µM -35% | [1]; at 3.7 µM -43% | [1]; at 11.0 µM 33% | [2]; at 1.2 µM -39% | [2]; at 3.7 µM -38% | [2]; at 11.0 µM 25% | [3]; at 1.2 µM -25% | [3]; at 3.7 µM -17% | [3]; at 11.0 µM 23% | [4]; [17] 47% | [5]; at 1.2 µM -36% | [5]; at 3.7 µM -25% | [5]; at 11.0 µM 58%
